Measured values published in PubChem BioAssay (NCATS).
Values without a mark were called inactive. Results filed as inconclusive are left out. Entries that show only a call come without a potency. Calls of active or inactive are those of the source. Unless noted, calls come from the whole dose curve; as a rule, active = well fitted curve in the direction sought with a large enough effect; inconclusive = small, poorly fitted or top-dose-only effect, or another doubt; inactive = no such curve, though single readings can be large; an effect the other way counts as inactive or inconclusive.

Assays:
[1] = biological target: Lysosomal acid glucosylceramidase (Homo sapiens) (UniProt P04062); experiment: Glucocerebrosidase-p2 (AID 348; in the data active = potency below about 10 µM; note: potency is the fitted concentration of half-maximal effect); conditions: purified GBA, blue fluorogenic substrate, 40 min
Lysosomal acid glucosylceramidase (Homo sapiens), sequence (P04062 whole entry, looked up): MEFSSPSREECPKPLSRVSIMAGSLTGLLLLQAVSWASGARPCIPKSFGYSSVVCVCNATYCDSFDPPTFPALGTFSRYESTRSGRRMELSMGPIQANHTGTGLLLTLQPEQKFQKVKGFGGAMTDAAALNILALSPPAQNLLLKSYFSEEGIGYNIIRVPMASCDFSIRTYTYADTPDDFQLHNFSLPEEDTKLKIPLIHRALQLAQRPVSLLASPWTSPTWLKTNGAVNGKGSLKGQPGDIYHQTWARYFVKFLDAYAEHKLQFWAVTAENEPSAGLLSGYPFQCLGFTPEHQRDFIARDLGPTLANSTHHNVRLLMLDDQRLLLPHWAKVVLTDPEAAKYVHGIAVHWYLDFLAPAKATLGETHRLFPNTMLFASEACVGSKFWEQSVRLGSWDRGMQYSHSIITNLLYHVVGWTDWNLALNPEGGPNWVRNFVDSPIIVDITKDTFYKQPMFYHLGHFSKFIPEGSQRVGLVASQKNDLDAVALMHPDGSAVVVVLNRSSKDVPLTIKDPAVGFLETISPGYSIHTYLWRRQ
In short: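 Normal human glucocerebrosidase (0.2 nM) with blue fluorogenic substrate (80 uM final) in citrate/phosphate pH 5.9 with 10mM sodium taurocholate, 0.01% tween-20; 40 min RT, NaOH/glycine stop; fluorescence Ex 365/Em 440; AC50 from a titration from 0.6 nM upwards.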

[2] = AP1 Signaling Pathway (AID 357; active = well fitted curve in either direction with a large enough effect, not every such curve was filed as active;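 note: ME-180 reporter cells stimulated with EGF at its EC50 level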); conditions: ME-180 AP-1-bla reporter, EGF-induced, beta-lactamase ratio, 5 h; at 7.69 µM (top of the series) unless noted
In short: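 Beta-lactamase reporter under AP-1 response element, ME-180 background. Stimulus: EC50 EGF. Compound exposure 5 h, 37 °C. Detection: CCF4, 2.5 h RT, 460/530 nm. Values: AC50 from titration.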

[3] = NFAT Signaling Pathway (AID 444; active = well fitted curve in either direction with a large enough effect, not every such curve was filed as active;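 note: carbachol stimulus at about its EC50 of 1 µM final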); conditions: Jurkat NFAT-bla M1, carbachol, beta-lactamase ratio, 5 h; at 7.69 µM (top of the series) unless noted
In short: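 Read-out: CCF4 FRET ratio (460 nm/530 nm) after 1 h RT dye loading, used for %activity and AC50 from titration series. Cells: Jurkat NFAT-β-lactamase/M1 line, treated with compound plus 1 uM carbachol for 5 h, 37 °C.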

[4] = Stat Signaling Pathway (AID 446; active = well fitted curve in either direction with a large enough effect, not every such curve was filed as active;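 note: ME-180 cervical cancer cells given 40 pM IL-6 alongside compound; SIE-controlled beta-lactamase reporter measured as 460/530 nm FRET emission ratio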); conditions: ME-180 (cervical carcinoma) SIE beta-lactamase reporter, IL-6 stimulated, 5 h; at 7.69 µM (top of the series) unless noted
In short: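 Compound effects on IL-6-induced STAT reporter activity were measured in ME-180 cells. After overnight culture, cells were co-treated with 40 pM IL-6 for 5 hrs before beta-lactamase substrate loading at room temperature.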

[5] = biological target: Glucocorticoid receptor (Homo sapiens) (UniProt P04150); experiment: GR-GFP Redistribution (AID 450;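 active = compounds whose dose series gives a full or clear partial fitted curve of increased nuclear translocation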; note: potency is the fitted concentration of half-maximal effect); conditions: U2OS GR-GFP nuclear translocation, laser cytometry, 2 h
Glucocorticoid receptor (Homo sapiens), sequence (P04150 whole entry, looked up, the tested form may be a part): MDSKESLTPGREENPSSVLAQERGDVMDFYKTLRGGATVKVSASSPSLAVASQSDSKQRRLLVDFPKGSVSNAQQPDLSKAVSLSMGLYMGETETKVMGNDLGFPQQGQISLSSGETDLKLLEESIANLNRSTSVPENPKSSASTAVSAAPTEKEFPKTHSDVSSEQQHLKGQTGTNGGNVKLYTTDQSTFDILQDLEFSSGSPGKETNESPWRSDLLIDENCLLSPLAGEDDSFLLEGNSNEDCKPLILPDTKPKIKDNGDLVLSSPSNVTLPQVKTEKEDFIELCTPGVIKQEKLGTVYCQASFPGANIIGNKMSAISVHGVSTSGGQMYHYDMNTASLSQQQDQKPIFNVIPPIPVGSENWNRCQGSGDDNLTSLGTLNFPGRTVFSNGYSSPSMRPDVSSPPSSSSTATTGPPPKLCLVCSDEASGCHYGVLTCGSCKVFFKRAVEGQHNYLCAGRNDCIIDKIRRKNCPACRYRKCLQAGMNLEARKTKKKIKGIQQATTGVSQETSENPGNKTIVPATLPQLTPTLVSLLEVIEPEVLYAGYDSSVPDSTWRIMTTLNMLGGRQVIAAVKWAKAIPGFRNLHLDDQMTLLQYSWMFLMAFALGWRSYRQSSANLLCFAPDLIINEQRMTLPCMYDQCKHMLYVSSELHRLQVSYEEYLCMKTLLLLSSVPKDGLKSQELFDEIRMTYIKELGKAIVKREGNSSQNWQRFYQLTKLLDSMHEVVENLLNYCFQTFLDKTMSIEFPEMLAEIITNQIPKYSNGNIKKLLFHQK

[6] = biological target: Glucocorticoid receptor (Homo sapiens) (UniProt P04150); experiment: GR-EFC Redistribution (AID 451; calls by dose curve; note: potency is the fitted concentration of half-maximal effect); conditions: CHO-K1 GR-EFC translocation, beta-gal luminescence, 2 h
In short: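 Translocation of GR-ED fusion to nuclear EA restores b-gal, read by luminescence after 1 h room-temperature detection. Engineered CHO-K1 biosensor cells, 1,000/well, exposed 2 h at 37 C to titrations up to 46 uM final.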

[7] = biological target: Mitogen-activated protein kinase 10 (Mus musculus) (UniProt Q61831); experiment: JNK3 AlphaScreen Assay (AID 530; active = well fitted curve in either direction with a large enough effect, not every such curve was filed as active;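 note: kinase came from lysate of stimulated human HepG2 cells; signal reports phosphorylation of biotinylated GST-cJun 1-79 at Ser73 with 10 µM ATP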); conditions: JNK3 lysate, c-Jun phosphorylation; series mostly up to 57.1 µM
In short: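 qHTS titrations with 15 min compound pre-incubation before adding ATP (10 uM final). Read-out: AlphaScreen of Ser73-phosphorylated biotin-GST-cJun using HepG2 lysate JNK3 activated by IL-1β and TNFα.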

[8] = biological target: Dual specificity protein kinase CLK4 (Homo sapiens) (UniProt Q9HAZ1); experiment: qHTS Assay for Inhibitors of CDC-like Kinase 4 (Kinase-Glo Assay) (AID 1770); conditions: recombinant Clk4, Kinase-Glo ATP depletion luminescence; series mostly up to 66.7 µM; note: nearly all actives have a fitted effect of over 65% in size; note: potency is the fitted concentration of half-maximal effect
Dual specificity protein kinase CLK4 (Homo sapiens), sequence (Q9HAZ1 whole entry, looked up): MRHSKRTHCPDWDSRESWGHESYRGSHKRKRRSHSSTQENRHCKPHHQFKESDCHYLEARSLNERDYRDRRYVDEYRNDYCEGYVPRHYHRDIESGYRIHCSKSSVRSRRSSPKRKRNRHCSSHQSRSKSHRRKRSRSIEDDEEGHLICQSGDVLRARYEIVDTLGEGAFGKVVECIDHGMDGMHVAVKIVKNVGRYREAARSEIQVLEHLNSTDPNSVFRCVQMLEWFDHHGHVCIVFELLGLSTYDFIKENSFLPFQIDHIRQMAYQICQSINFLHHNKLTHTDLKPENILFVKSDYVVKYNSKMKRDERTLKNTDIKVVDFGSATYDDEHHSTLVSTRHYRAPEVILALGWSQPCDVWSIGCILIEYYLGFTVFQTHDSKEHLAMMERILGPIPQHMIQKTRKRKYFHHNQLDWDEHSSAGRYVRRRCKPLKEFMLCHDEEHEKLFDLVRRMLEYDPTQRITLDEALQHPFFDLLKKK
In short: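 Luminescent ATP-depletion read-out (Kinase-Glo) after 4.5 h room-temperature reaction of Clk4 (25 nM final) with RS peptide (100 uM) and ATP (1 uM), pH 7.5 Tris buffer with MgCl2 and DTT.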

[9] = biological target: Dual specificity protein kinase CLK4 (Homo sapiens) (UniProt Q9HAZ1); experiment: qHTS Assay for Inhibitors of CDC-like Kinase 4 (ADP-Glo Assay) (AID 1771); conditions: recombinant CLK4, ADP-Glo luminescence; series mostly up to 80 µM; note: nearly all actives have a fitted effect of over 70% in size; note: potency is the fitted concentration of half-maximal effect
In short: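 ADP production was read by ADP-Glo luminescence after residual ATP depletion, following 1 h room-temperature reaction of 25 nM Clk4, 1 uM ATP and 100 uM RS peptide with MgCl2, EGTA, DTT and Triton X-100.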

[10] = biological target: Dual specificity protein kinase CLK4 (Homo sapiens) (UniProt Q9HAZ1); experiment: qHTS Assay for Inhibitors of CDC-like Kinase 4 (ADP-FP Assay) (AID 1795); conditions: Transcreener ADP fluorescence polarization; series mostly up to 50 µM; note: nearly all actives have a fitted effect of over 60% in size; note: potency is the fitted concentration of half-maximal effect;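 for activity change, negative = inhibition: recombinant human CLK4 phosphorylating RS repeat peptide at 1 µM ATP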
In short: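 Kinase activity was measured as ADP production using Transcreener orange tracer (4 nM) and ADP antibody (1 ug/mL) fluorescence polarization, with ADP calculated from a calibration curve. The 1 h reaction contained 6.25 nM Clk4, 1 uM ATP and 100 uM RS peptide at pH 7.5 with Mg2+.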

[11] = biological target: Ubiquitin carboxyl-terminal hydrolase 1 (Homo sapiens) (UniProt O94782); experiment: Inhibitors of USP1/UAF1: Pilot qHTS (AID 504865); conditions: purified USP1/UAF1, Ub-rhodamine cleavage fluorescence; series mostly up to 54.9 µM;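 note: rhodamine fluorescence freed from ubiquitin-rhodamine substrate followed over time; top concentration of the series differs between compounds; nearly all actives have a fitted effect of over 35% in size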
Ubiquitin carboxyl-terminal hydrolase 1 (Homo sapiens), sequence (O94782 whole entry, looked up): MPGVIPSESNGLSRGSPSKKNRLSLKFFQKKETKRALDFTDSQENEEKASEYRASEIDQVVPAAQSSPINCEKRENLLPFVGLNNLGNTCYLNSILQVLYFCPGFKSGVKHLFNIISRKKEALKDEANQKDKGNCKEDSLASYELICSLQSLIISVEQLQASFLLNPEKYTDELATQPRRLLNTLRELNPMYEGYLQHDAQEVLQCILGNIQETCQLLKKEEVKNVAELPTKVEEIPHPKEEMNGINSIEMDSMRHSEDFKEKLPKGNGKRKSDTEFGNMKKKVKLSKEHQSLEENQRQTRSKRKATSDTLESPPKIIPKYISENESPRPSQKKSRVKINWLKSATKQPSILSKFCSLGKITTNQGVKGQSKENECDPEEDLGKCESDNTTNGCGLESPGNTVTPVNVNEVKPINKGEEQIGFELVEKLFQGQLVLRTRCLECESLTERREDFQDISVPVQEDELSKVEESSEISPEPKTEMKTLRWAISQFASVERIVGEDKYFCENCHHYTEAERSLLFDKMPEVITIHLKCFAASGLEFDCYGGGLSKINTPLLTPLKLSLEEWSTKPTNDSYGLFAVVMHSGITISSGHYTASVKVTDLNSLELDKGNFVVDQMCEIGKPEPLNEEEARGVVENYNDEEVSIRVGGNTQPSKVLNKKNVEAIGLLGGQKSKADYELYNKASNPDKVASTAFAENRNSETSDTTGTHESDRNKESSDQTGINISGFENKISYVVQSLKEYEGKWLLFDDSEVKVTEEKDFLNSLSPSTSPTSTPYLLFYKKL
In short: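 Deubiquitinase activity followed as kinetic rhodamine fluorescence release from 150 nM Ub-Rho. 1 nM USP1/UAF1 with compound, after 15 min room-temperature preincubation, in HEPES pH 7.8 buffer containing TCEP, EDTA, BSA and Tween-20.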

[12] = Primary qHTS for small molecule stabilizers of the endoplasmic reticulum resident proteome: Secreted ER Calcium Modulated Protein (SERCaMP) assay (AID 1508630); conditions: SH-SY5Y GLuc-SERCaMP (Gaussia luciferase released on ER calcium loss) secretion, thapsigargin, luminescence; series mostly up to 38.4 µM
In short: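 The SH-SY5Y reporter protocol was run at 3 concentrations up to 38.3 uM (primary) or 11 concentrations (follow-up): 16 h compound, 100 nM thapsigargin for 4 h, then extracellular luciferase luminescence.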

[13] = biological target: 3',5'-cyclic-AMP phosphodiesterase 4B (Homo sapiens) (UniProt Q07343); experiment: qHTS Assay for Inhibitors of PDE-IV (AID 607; active = well fitted activation curve with a large enough effect in the main read-out, with a control signal flat, not every such curve was filed as active); conditions: HEK293 ACTOne CNG channel cells, membrane potential fluorescence; series mostly up to 22.9 µM
3',5'-cyclic-AMP phosphodiesterase 4B (Homo sapiens), sequence (Q07343 whole entry, looked up): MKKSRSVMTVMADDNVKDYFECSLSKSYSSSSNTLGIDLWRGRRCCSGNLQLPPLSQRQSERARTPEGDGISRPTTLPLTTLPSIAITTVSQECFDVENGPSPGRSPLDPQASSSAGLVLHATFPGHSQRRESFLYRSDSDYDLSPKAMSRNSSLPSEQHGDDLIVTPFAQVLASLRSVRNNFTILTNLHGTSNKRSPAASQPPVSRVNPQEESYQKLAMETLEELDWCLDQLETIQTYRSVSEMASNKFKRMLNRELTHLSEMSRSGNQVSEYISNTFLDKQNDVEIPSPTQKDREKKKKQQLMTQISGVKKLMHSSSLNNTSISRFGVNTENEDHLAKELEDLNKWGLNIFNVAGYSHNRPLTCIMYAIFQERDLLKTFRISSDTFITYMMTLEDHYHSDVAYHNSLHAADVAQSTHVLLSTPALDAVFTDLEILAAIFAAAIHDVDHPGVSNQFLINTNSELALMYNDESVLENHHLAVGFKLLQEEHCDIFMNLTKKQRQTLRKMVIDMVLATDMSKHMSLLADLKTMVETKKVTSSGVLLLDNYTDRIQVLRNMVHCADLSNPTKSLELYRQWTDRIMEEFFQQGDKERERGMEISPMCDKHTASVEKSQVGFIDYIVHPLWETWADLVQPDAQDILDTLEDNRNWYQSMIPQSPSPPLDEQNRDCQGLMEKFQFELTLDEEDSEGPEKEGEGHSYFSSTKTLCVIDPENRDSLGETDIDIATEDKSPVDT
In short: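 ACTOne HEK293 cells carry a modified cAMP-gated CNG channel and express endogenous PDE4; plated 1000 cells/well, compounds up to 22.9 uM final. Membrane-potential dye fluorescence (ex 535/em 590) was read; parental cells received 10 uM forskolin + 100 uM RO 20-1724.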

[14] = biological target: Cytochrome P450 1A2 (Homo sapiens) (UniProt P05177); experiment: p450-cyp1a2 (AID 410; calls by dose curve; note: potency is the fitted concentration of half-maximal effect); conditions: recombinant CYP1A2, luciferin-ME demethylation, luminescence; series mostly up to 57 µM
Cytochrome P450 1A2 (Homo sapiens), sequence (P05177 whole entry, looked up): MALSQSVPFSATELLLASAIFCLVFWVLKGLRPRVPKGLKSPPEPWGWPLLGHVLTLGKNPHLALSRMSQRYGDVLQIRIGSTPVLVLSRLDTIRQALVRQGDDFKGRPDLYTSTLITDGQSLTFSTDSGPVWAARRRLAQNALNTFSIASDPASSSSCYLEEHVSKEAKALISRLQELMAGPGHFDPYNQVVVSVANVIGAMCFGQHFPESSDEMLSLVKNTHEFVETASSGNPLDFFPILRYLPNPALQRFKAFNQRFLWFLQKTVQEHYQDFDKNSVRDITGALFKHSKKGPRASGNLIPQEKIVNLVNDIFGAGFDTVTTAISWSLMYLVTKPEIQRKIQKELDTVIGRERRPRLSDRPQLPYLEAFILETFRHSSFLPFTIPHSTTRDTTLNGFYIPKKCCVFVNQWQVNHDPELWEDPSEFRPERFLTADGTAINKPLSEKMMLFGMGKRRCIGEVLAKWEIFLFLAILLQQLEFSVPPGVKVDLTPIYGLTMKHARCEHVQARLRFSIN
In short: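 Luminescent demethylation readout: Luciferin-ME (100uM, equal to Km) turned over by 20nM CYP1A2 for 60 min at room temperature after NADPH regeneration addition, following 10 min compound preincubation. Normalization used 57 uM furafylline as full inhibition.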

[15] = biological target: Cytochrome P450 3A4 (Homo sapiens) (UniProt P08684); experiment: qHTS Assay for Activators of Cytochrome P450 3A4 (AID 885); conditions: recombinant CYP3A4, Luciferin-PPXE luminescence, 60 min; series mostly up to 57.1 µM; note: nearly all actives have a fitted effect of over 65% in size
Cytochrome P450 3A4 (Homo sapiens), sequence (P08684 whole entry, looked up): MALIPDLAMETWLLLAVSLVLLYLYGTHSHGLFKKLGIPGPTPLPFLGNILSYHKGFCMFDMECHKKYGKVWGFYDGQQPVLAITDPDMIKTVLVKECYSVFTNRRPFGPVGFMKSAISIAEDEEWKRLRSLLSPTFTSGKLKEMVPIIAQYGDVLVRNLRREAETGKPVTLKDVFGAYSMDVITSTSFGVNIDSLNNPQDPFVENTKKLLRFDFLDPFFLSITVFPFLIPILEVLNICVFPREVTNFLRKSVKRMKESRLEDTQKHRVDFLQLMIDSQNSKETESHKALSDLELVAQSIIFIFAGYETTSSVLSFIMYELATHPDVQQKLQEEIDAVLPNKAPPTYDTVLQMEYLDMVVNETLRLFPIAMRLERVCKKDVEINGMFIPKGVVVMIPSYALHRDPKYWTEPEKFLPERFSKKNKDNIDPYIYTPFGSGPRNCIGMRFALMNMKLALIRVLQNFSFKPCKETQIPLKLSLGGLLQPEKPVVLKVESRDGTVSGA
In short: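 CYP3A4 activity: Luciferin-PPXE O-dealkylation, 25uM substrate, 200mM KPO4, RT throughout. Read-out is luciferase luminescence; higher values reflect activation.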

[16] = biological target: Cytochrome P450 2D6 (Homo sapiens) (UniProt P10635); experiment: qHTS Assay for Inhibitors and Substrates of Cytochrome P450 2D6 (AID 891); conditions: recombinant CYP2D6, luciferin-ME EGE luminescence; series mostly up to 57.1 µM; note: potency is the fitted concentration of half-maximal effect; nearly all actives have a fitted effect of over 60% in size
Cytochrome P450 2D6 (Homo sapiens), sequence (P10635 whole entry, looked up): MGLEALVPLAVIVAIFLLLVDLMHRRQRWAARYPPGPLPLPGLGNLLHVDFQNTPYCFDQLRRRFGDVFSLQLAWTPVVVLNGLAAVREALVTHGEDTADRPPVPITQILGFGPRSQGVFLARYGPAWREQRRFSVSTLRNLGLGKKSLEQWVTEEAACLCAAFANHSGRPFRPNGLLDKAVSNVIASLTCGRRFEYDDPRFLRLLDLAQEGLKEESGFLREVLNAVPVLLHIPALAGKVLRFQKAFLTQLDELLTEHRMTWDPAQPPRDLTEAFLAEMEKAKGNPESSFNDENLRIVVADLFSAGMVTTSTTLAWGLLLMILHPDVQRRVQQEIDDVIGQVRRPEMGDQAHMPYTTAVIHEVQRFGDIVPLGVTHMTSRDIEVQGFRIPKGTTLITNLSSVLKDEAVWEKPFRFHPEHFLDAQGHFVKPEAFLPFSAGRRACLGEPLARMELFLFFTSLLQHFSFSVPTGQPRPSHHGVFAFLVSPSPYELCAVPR
In short: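 Luminescent read-out of luciferin formed by 5 nM human CYP2D6 demethylating 30 uM Luciferin-ME EGE (Km level) over 60 min at room temperature after NADPH regeneration addition. Data normalized to full inhibition by 1.43 uM quinidine.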

| Structure (SMILES) | Potency [1] | activity change, negative = inhibition [2] | activity change, negative = inhibition [3] | activity, negative = inhibition [4] | Potency [5] | Potency [6] | Potency [7] | Potency [8] | Potency [9] | Potency [10] | Potency [11] | outcome [12] | Potency [13] | Potency [14] | Potency [15] | Potency [16] |
| --- | --- | --- | --- | --- | --- | --- | --- | --- | --- | --- | --- | --- | --- | --- | --- | --- |
| Cc1cnc(CNc2nc(-c3c(C)noc3C)nc3ccccc23)cn1 | > 11.4 µM | 9.21% | 15% | -4.92% | > 46 µM | > 46 µM | inactive | inactive | inactive | inactive | inactive | inactive | – | – | – | – |
| CNc1ncnc2ccc(-c3ccc4c(c3)OCO4)cc12 | > 11.4 µM | -8.86% | 15.3% | 12.6% | > 46 µM | > 46 µM | inactive | 0.891 µM (active) | 0.631 µM (active) | 0.355 µM (active) | inactive | inactive | inactive | – | – | – |
| O=c1c(-c2ccccc2)nc2cnc(N3CCOCC3)nc2n1C[C@H]1CCCO1 | > 11.4 µM | 17% | – | 20.8% | > 9.22 µM | > 46 µM | inactive | inactive | inactive | inactive | – | inactive | inactive | 3.16 µM (active) | inactive | – |
| CCNc1ncc2nc(-c3cccs3)c(=O)n(Cc3cccc(OC)c3)c2n1 | > 11.4 µM | 19.3% | – | – | > 9.22 µM | > 46 µM | inactive | inactive | inactive | inactive | inactive | inactive | inactive | 0.126 µM (active) | inactive | – |
| CCNc1ncc2nc(-c3ccccc3)c(=O)n(CCOC)c2n1 | > 11.4 µM | 22.2% | 22.8% | – | > 9.22 µM | > 46 µM | inactive | inactive | inactive | inactive | inactive | inactive | inactive | 3.16 µM (active) | inactive | 3.16 µM (active) |
| Cn1c(=O)c(-c2ccc(F)cc2)nc2cnc(Nc3ccccc3)nc21 | > 11.4 µM | 4.86% | -9.42% | -5.13% | > 9.22 µM | > 46 µM | inactive | inactive | inactive | inactive | inactive | inactive | – | – | – | – |
| COc1cccc(Cn2c(=O)c(-c3ccc(F)cc3)nc3cncnc32)c1 | > 11.4 µM | -16.6% | -9.33% | -13.6% | > 9.22 µM | > 46 µM | inactive | inactive | inactive | inactive | inactive | inactive | – | – | – | – |
